Source: PubChem
The entries come from a sample that favours hits as a whole.
RMI FANCM FP – disruptors of RMI1/RMI2 association with MM2 peptide – biochemical, fluorescence polarization, human, primary screen; 70,000 tested, 0.58% active; RMI core complex (RMI1/RMI2) binding to FANCM MM2 peptide, human; FP signal (polarization) at 33 µM; RMI core complex with F-MM2 peptide; hits give low values; in the data active = FP signal below about 40
* = called active by the depositor; ! = not active in a repeat.

SMILES | RMI FANCM FP
COCCN1CCCc2ccc(NS(=O)(=O)c3ccccc3Cl)cc21 | 62
NC(CCc1ccc2c(c1)OCCO2)c1ccc2c(c1)OCCO2 (stereo unspecified) | 78
CC1CCc2oc3c(cc(NS(=O)(=O)c4ccc(Br)cc4)c4ccccc43)c2C1 (stereo unspecified) | 35
Cc1nc(Cl)c2c3c(sc2n1)CCCC3 | 57
COC(=O)/C(C#N)=C\c1cc([N+](=O)[O-])ccc1N1CCCC1 | 95
Cc1cc2cc(CNC(=O)c3ccccc3Cl)ccc2n1C | 30*
Cc1ccc(Cl)cc1-n1ncc2c1ncn1c(-c3cccs3)nnc21 | 72
CSc1scc2c1C(=O)/C(=C/N(C)C)CC2 | 33*
CCN1CCN(Cc2c(O)ccc3c2O/C(=C\c2cc(OC)c(OC)c(OC)c2)C3=O)CC1 | 99
O=C1CCC(=O)N1CN1CCCc2ccccc21 | 62
CC(C(=O)O)N1C(=O)/C(=C/C=C/c2ccco2)SC1=S (stereo unspecified) | 82
CCc1ccc(S(=O)(=O)NCCCn2ncccc2=O)s1 | 62
CC(C)OC(=O)CC1C(=O)NCCN1C(=S)NC(=O)c1cccc(Cl)c1 (stereo unspecified) | 60
CC1CCc2c(sc(NC(=O)c3ccc([N+](=O)[O-])o3)c2-c2nc3ccccc3s2)C1 (stereo unspecified) | 58
COC(=O)c1ccccc1OC1OC(CO)C(O)C(O)C1O (stereo unspecified) | 61
Nc1ccccc1SC1CC(=O)N(c2cccc(C(=O)O)c2)C1=O (stereo unspecified) | 59
CC(=O)c1ccc(Cl)c(N=Cc2cc(Cl)cc(Cl)c2O)c1 | 34*
Cc1nc2cc3ccccc3cc2c(=O)n1/N=C\N(C)C | 8*
COc1cc(/C=C/C(=O)Nc2ccc(S(=O)(=O)NC(C)C)cc2)cc(OC)c1OC | 61
c1ccc(-c2csc(-c3ccc(-c4ccccn4)s3)n2)cc1 | 71
CCc1c2c(nc3sc(C(=O)c4ccc(Cl)c(Cl)c4)c(N)c13)CC(C)(C)CC2=O | -31*
Cc1cc(C)c(S(=O)(=O)NCCOc2ccc3nnc(-c4ccccc4)n3n2)c(C)c1 | 67
COc1ccc(SCC(=O)Nc2ccc(F)cc2F)cc1 | 52
Cc1ccc(OCCCC(=O)NCC(C)C)c(C)c1 | 66
CN(C)CCCN(C(=O)c1ccnn1C)c1nc2c(Cl)cccc2s1 | 80
SMILES | RMI FANCM FP
O=C(/C=C/c1ccccc1)NC(=S)NNC(=O)Cn1nnc(-c2ccccc2C(F)(F)F)n1 | 61
Cc1oc(-c2cccc(C(F)(F)F)c2)cc1C(=O)Nc1ccc(S(N)(=O)=O)cc1 | 64
Clc1cccnn1 | -3*
O=C(/C=C/c1ccco1)c1c(-c2ccccc2)c2cc(Cl)ccc2[nH]c1=O | 0*
COc1ccc(C(C)(SCC(=O)O)SCC(=O)O)cc1 | 54
O=C(O)CCN1C(=O)/C(=C\c2cccnc2)SC1=S | 62
O=C1c2cc(Cl)c(Cl)cc2C(=O)N1c1ccc(Oc2ccccc2)cc1 | 64
COc1cccc(CSc2nc(CC(=O)Nc3ccc(C)c(C)c3)cc(=O)[nH]2)c1 | 64
CCSc1nnc(NC(=O)CSc2ncnc3c2cnn3-c2ccccc2)s1 | 55
Cc1ccccc1-c1ccc(N2CCN(S(=O)(=O)Cc3ccccc3)CC2)nn1 | 70
CS(=O)(=O)c1ccc(NC(=S)N2CCN(Cc3ccc4c(c3)OCO4)CC2)cc1 | 65
Cc1onc(-c2ccccc2)c1C(=O)NCCNC(=O)c1c(-c2ccccc2)noc1C | -22*
N#C/C(=C/c1ccc(-c2ccc(Cl)c(Cl)c2)o1)C(=O)Nc1ccccc1I | 75
COc1ccccc1N1CCN(CCNC(=O)c2cccs2)CC1 | 63
CC(C)Oc1ccc(C(=O)Nc2nnc(-c3ccc4c(c3)OCO4)o2)cc1 | 62
CCOC(=O)CN1C(c2ccccc2F)Nc2ccc(Br)cc2C1c1ccccc1 (stereo unspecified) | 27*
CC(=O)N1CCc2ccc(NS(=O)(=O)c3cc(F)ccc3F)cc2C1 | 67
Oc1c(Cl)cc(Cl)cc1C=Nc1ccc(N2CCOCC2)cc1 | 50
Oc1cc(O)c2c(c1)O[C@H](c1cc(O)c(O)c(O)c1)[C@H](O)[C@H]2c1c(O)cc(O)c2c1O[C@H](c1cc(O)c(O)c(O)c1)[C@H](O)[C@H]2c1c(O)cc(O)c2c1O[C@H](c1cc(O)c(O)c(O)c1)[C@H](O)C2 | -7*
Cc1[nH]c(=O)n(C)c(=O)c1CCC(=O)N1CCCc2ccccc21 | 60
Cc1cc(F)ccc1S(=O)(=O)NCC1CCN(C2CCCC2)CC1 | 78
COc1ccc(N=Nc2cc(C)c3cc(C(C)C)ccc(C)c2-3)cc1 | -11*
COc1cc(OC)c(NC(=O)CSc2nc3ccccc3n2S(=O)(=O)c2ccc(Cl)cc2)cc1Cl | 60
O=C(CSc1nc2ccccc2c(=O)n1-c1ccc(OC(F)F)cc1)c1ccc(Cl)cc1 | 76
CC(C)S(=O)(=O)c1cccc(-c2nnc(NC(=O)c3ccccc3S(C)(=O)=O)o2)c1 | 66
N#Cc1ccsc1NC(=O)/C=C/c1ccccc1Cl | 67
Cn1nc2cc(Br)ccc2c1C(=O)O | 66
Clc1ccc2nc(N3N=C(c4ccc(Br)cc4)CC3c3ccccc3Cl)nc(-c3ccccc3)c2c1 (stereo unspecified) | 40
